Assay results: the supplement of paper PMC13380429
A number with no mark means an inactive call.

Tested on: Vero E6 infected with SARS-CoV-2
Experiment: inhibition of SARS-CoV-2 cytopathic effect; higher = more antiviral protection, active = above 15
Conditions: 48 h

Row | SMILES | inhibition of SARS-CoV-2 cytopathic effect (1 nM) [%] | inhibition of SARS-CoV-2 cytopathic effect (8.33 nM) [%] | inhibition of SARS-CoV-2 cytopathic effect (100 nM) [%] | inhibition of SARS-CoV-2 cytopathic effect (833.33 nM) [%] | inhibition of SARS-CoV-2 cytopathic effect (10000 nM)
1 | CCC1(c2ccccc2)C(=O)NCNC1=O [primidone] | 0.5 | -0.36 | -1.1 | 0.53 | 1.81%
2 | CCc1ccc(CCOc2ccc(CC3SC(=O)NC3=O)cc2)nc1 (stereo not given) [pioglitazone] | -1.62 | 1.34 | 1.49 | -8.11 | 1.27%
3 | C[C@]12CC[C@H](O)CC1=CC[C@@H]1[C@@H]2CC[C@]2(C)C(=O)CC[C@@H]12 | 1.25 | 0.45 | 0.19 | 5.63 | 1.12%
4 | C[C@H](NC[C@H](O)CP(=O)(O)CC1CCCCC1)c1ccc(Cl)c(Cl)c1 | 0.9 | -0.56 | -1.52 | 0.84 | 0.91%
5 | OC(CCN1CCCCC1)(c1ccccc1)C1CCCCC1 (stereo not given) [trihexyphenidyl] | -14.3 | -7.63 | -2.35 | -9.38 | -10.1%
6 | Nc1nccc2c1ncn2[C@@H]1O[C@H](CO)[C@@H](O)[C@@H]1O [3-deazaadenosine] | -0.84 | -2 | -2.27 | -0.63 | -2.6%
7 | CC(/C=C1\SC(=S)N(CC(=O)O)C1=O)=C\c1ccccc1 [epalrestat] | -1.25 | -1.52 | -1.17 | 1.15 | -0.07%
8 | CCS(=O)(=O)N(C)[C@@H]1c2cc(C#N)ccc2OC(C)(C)[C@H]1O.CCS(=O)(=O)N(C)[C@H]1c2cc(C#N)ccc2OC(C)(C)[C@@H]1O (racemic) [chromanol-(+/-)] | -3.93 | 0.47 | -1.69 | -0.89 | -1.62%
9 | CNCC(O)c1ccc(OC(=O)C(C)(C)C)c(OC(=O)C(C)(C)C)c1 (stereo not given) [dipivefrine] | 0.87 | 3.76 | 1.77 | 1.42 | 0.56%
10 | Oc1cc(O)c2c(c1)O[C@H](c1ccc(O)c(O)c1)[C@H](O)[C@H]2c1c(O)cc(O)c2c1O[C@H](c1ccc(O)c(O)c1)[C@H](O)C2 [procyanidin-B-2] | 2.26 | 3.77 | 2.22 | 2.06 | -0.73%
11 | Cc1cccc(C)c1OCC(=O)N[C@@H](Cc1ccccc1)[C@@H](O)C[C@H](Cc1ccccc1)NC(=O)[C@H](C(C)C)N1CCCNC1=O [Lopinavir] | 0.81 | -0.07 | 0.62 | -0.42 | 6.72%
12 | CCCCNNC(=O)c1ccc(Br)cc1 | 2.76 | 1.2 | 2.26 | 3.31 | -5.28%
13 | CCCC(C(=O)OCCN(CC)CC)(c1ccccc1)c1ccccc1 [proadifen] | -8.13 | -2.48 | -0.9 | -3.07 | -9.2%
14 | Oc1ccc(Cl)cc1 [parachlorophenol] | 1.78 | -0.13 | 1.68 | 2.25 | -1.37%
15 | C=C1CC[C@@H]2[C@](C)(CO)[C@H](O)CC[C@@]2(C)[C@@H]1C/C=C1/C(=O)OC[C@H]1O [andrographolide] | -3.07 | -2.2 | -0.1 | 8.92 | 32.5% (active)
16 | c1cc2c(cc1C1CCCCC1)c1c3n2CCNC3CCC1 (stereo not given) [tetrindole] | 1.68 | 1.55 | -2.86 | -1.8 | 20.8% (active)
17 | C=C(C)[C@@H]1CC=C(CO)CC1 [perillyl-alcohol] | 2.64 | -3.02 | 2.99 | 2.39 | -1.2%
18 | Cc1ccc(S(=O)(=O)NC(=O)NN2CC3CCCC3C2)cc1 (stereo not given) [gliclazide] | 0.85 | 1.91 | 1.12 | 2.55 | 2.6%
19 | CCN(CC)CC(=O)Nc1c(C)cccc1C [lidocaine] | 0.85 | 1.24 | 0.45 | 1.31 | -0.93%
20 | CCC/C=C1\OC(=O)C2=C1CCC=C2 [ligustilide] | 8.3 | 9.89 | 8.75 | 5.16 | 5.79%

Row | SMILES | inhibition of SARS-CoV-2 cytopathic effect (1 nM) [%] | inhibition of SARS-CoV-2 cytopathic effect (8.33 nM) [%] | inhibition of SARS-CoV-2 cytopathic effect (100 nM) [%] | inhibition of SARS-CoV-2 cytopathic effect (833.33 nM) [%] | inhibition of SARS-CoV-2 cytopathic effect (10000 nM)
21 | Clc1ccc(C(c2ccccc2Cl)C(Cl)Cl)cc1 (stereo not given) [mitotane] | -2.51 | -1.75 | -2.14 | -2.16 | 0.99%
22 | O=C(NNc1nc2cc(F)ccc2n2cccc12)c1cnccn1 | -2.31 | 0.82 | 0.63 | 0.71 | -4.33%
23 | COc1cc(C(=O)NS(=O)(=O)c2ccccc2C)ccc1Cc1cn(C)c2ccc(NC(=O)OC3CCCC3)cc12 [zafirlukast] | -1.22 | -0.73 | 0.48 | 0.88 | -2.73%
24 | Cc1ccc(CC2(O)CCN(CCOc3ccc(O)cc3)CC2)cc1 | -5.34 | 1.47 | 3.16 | -0.31 | 1.64%
25 | C=CC(=O)Nc1cc(Nc2nccc(-c3cn(C)c4ccccc34)n2)c(OC)cc1N(C)CCN(C)C [osimertinib] | 1.08 | 0.08 | -5.65 | -10.8 | -16.5%
26 | N#CC(c1ccc(Cl)cc1)c1c(Cl)cc(-n2ncc(=O)[nH]c2=O)cc1Cl (stereo not given) [diclazuril] | -4.3 | -0.75 | 0.27 | 1.84 | 0.73%
27 | CCC[C@@H](NC(=O)N1C(=O)C(CC)(CC)[C@@H]1Oc1ccc(C(=O)N2CCN(C)CC2)cc1)c1ccc2c(c1)OCO2 | 1.03 | 1.44 | -0.09 | 1.96 | -6.67%
28 | C[C@@H](O)[C@H]1C(=O)N2C(C(=O)O)=C(S[C@@H]3CN[C@H](CNS(N)(=O)=O)C3)[C@H](C)[C@H]12 [doripenem] | -0.14 | 0.27 | -2.53 | -0.35 | 0.46%
29 | C[C@]12C[C@H](O)[C@H]3[C@@H](CCC4=CC(=O)CC[C@@]43C)[C@@H]1CC[C@@H]2C(=O)CO [corticosterone] | -1.19 | -0.88 | 0.56 | -0.38 | 0.43%
30 | Cc1cc([N+](=O)[O-])ccc1NS(=O)(=O)c1cc(Cl)ccc1Cl | -3.81 | -2.34 | -0.48 | 0.28 | 2.09%
31 | O/N=C/c1cc[n+](COC[n+]2ccc(/C=N/O)cc2)cc1 [obidoxime] | 1.54 | -0.64 | -1.56 | -1.59 | -2.39%
32 | CC(C)OC(=O)C(C)(C)Oc1ccc(C(=O)c2ccc(Cl)cc2)cc1 [fenofibrate] | 4.02 | 5.16 | 3.28 | -0.31 | 0.82%
33 | O=C(O)[C@H]1CCCN(CCC=C(c2ccccc2)c2ccccc2)C1 (racemic) | -0.52 | -1.42 | -2.13 | -4.16 | -2.22%
34 | COC(=O)C1=C(C)NC(C)=C(C(=O)OCC(C)C)C1c1ccccc1[N+](=O)[O-] (stereo not given) [nisoldipine] | -1.53 | 0.72 | -2.24 | -0.83 | 1.64%
35 | C[C@]12CC[C@@H](O)C[C@H]1CC[C@@H]1[C@@H]2CC[C@]2(C)C(=O)CC[C@@H]12 [3-alpha-hydroxy-5-beta-androstan-17-one] | -1.07 | 1.38 | 2.2 | 3 | 2.64%
36 | Cc1[nH]c(=O)c(C#N)cc1-c1ccncc1 [milrinone] | 1.1 | -2.54 | -1.13 | -1.41 | 0.27%
37 | CNCCc1ccc(O)c(O)c1 [deoxyepinephrine] | -0.96 | 2.29 | 2.18 | -0.04 | -0.83%
38 | C[C@@H]1COCCN1c1cc(C2([S@](C)(=N)=O)CC2)nc(-c2ccnc3[nH]ccc23)n1 | -1.91 | -1.92 | 0.5 | 1.27 | 1.76%
39 | c1ccc2c(CC3=NCCN3)cccc2c1 [naphazoline] | 1.08 | 0.66 | 0.05 | 2.24 | 0.73%
